Assay outcomes deposited in PubChem BioAssay by National Center for Advancing Translational Sciences (NCATS).
An excerpt weighted towards active compounds, which were near 8% of everything screened.
FBPA coupling cs – coupling enzyme interference in Giardia aldolase counter-screen. AID 2472. activity change, negative = inhibition, % at 58.2 µM, hits read low. 290,000 compounds, 0.67% hits. coupling enzyme system counterscreen, AmpLite Red fluorescence; in the data active = activity change below about -30%
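Counterscreen of the coupled detection system alone, without aldolase: glyceraldehyde-3-phosphate coupling enzymes plus AmpLite Red readout. Compounds at 57.5 uM final, 10 min RT preincubation, 20 min RT reaction, fluorescence 525/598 nm.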
TSHR antagonist – blocks TSH signaling through the human TSH receptor | TSHR-expressing cells, TSH-stimulated cAMP HTRF, 2 h; active compounds read low | activity change, negative = inhibition, % at 11.5 µM | 330,000 compounds, 0.2% hits;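 active = activity change below a set negative limit, meaning inhibition stronger than a set level, cut at about -70% in these data; inconclusive = activity change between two set negative limits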
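TSHR-expressing cells, 200/well, pre-treated with compound, then stimulated with EC80 TSH (4nM final) for 2 hours at 37 deg C. cAMP measured by competitive HTRF: anti-cAMP cryptate antibody in lysis buffer plus cAMP-d2, read after 30 minutes at room temperature.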
ELG1 DNA repair – ELG1-dependent DNA repair inhibition | HEK293T ELG1-luciferase reporter, luminescence, 16 h; DNA damage induced by 5-fluorouridine | Potency, µM (doses to about 46.1 µM), for inactives: at the highest dose activity change, negative = inhibition, hits mostly inhibitors | 330,000 compounds, 2.3% hits | AID 504467; also: potency is read from the fitted curve at half-maximal effect; nearly all actives have a fitted effect of over 55% in size
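Overnight (16 hr) co-exposure of 2,000 cells/well to 5-fluorouridine and compound at 37 °C preceded detection. Luciferase was quantified via ONE-Glo luminescence; loss of signal denotes inhibition.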
RORgamma inh – blocks mouse ROR gamma transcriptional activity. Drosophila S2 Gal4-RORgamma UAS-luciferase reporter, 20 h. Potency, µM (titrated, usually from 53.6 µM), inactives show top-dose activity change, negative = inhibition, hits mostly inhibitors. 310,000 compounds, 5.4% hits. AID 2551; also: potency is read from the fitted curve at half-maximal effect; nearly all actives have a fitted effect of over 60% in size
Target sequence (P51450 whole entry, looked up, the tested form may be a part): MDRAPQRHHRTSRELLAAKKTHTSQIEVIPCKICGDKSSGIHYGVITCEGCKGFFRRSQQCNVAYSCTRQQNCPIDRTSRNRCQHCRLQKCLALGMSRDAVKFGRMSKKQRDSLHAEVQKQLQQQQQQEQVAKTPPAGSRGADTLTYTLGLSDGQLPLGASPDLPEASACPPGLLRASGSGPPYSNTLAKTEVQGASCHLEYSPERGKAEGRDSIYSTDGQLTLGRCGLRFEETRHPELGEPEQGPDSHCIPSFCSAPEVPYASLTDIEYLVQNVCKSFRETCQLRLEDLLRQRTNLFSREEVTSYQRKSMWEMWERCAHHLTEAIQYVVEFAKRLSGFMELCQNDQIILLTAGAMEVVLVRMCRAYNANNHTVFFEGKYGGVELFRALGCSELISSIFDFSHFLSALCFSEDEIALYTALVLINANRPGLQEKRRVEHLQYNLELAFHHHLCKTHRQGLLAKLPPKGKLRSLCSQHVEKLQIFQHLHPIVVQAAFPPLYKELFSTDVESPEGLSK
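Stable Schneider cell line, Gal4 DNA-binding domain fused to ROR gamma, UAS-luciferase. Cmpd 1 hr RT → CuSO4 700 uM final → 20 hr RT → luciferase reagent 10 min → luminescence.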
Gal4-VP16 FLuc – counter-screen for ROR gamma inhibitors: Gal4-VP16 reporter | Drosophila S2 Gal4-VP16 UAS-luciferase, luminescence, 20 h | Potency, µM (doses to about 53.6 µM), inactives show top-dose activity, negative = inhibition, actives largely listed as inhibitors | 310,000 compounds, 3.5% hits;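 also: Gal4-VP16 expression switched on by copper sulfate through the metallothionein promoter; potency is read from the fitted curve at half-maximal effect; nearly all actives have a fitted effect of over 50% in size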
* = called active by the depositor; ? = inconclusive; · = not tested or not shown; ! = not active in a repeat; [ ] = dose if it differs, or a comment. Unless noted, calls follow the shape of the dose curve; as a rule, active = well fitted curve in the direction sought with a large enough effect; inconclusive = small, poorly fitted or top-dose-only effect, or another doubt; inactive = no such curve, though single readings can be large; an effect the other way counts as inactive or inconclusive. % is scaled to controls: 0 for no effect and ±100 for the full control effect.

SMILES	FBPA coupling cs	TSHR antagonist	ELG1 DNA repair	RORgamma inh	Gal4-VP16 FLuc
O=C(COc1ccccc1)N/N=C/c1ccc([N+](=O)[O-])o1	-1	14	?	10µM*	16µM*
COc1cc(C(=O)Nc2cccc3ncccc23)cc(OC)c1OC	2	-13	?	35µM*	-14%
CCC(C)Nc1nc(-c2ccccn2)nc2ccccc12 (stereo not drawn)	-1	13	?	0.71µM*	3.5µM*
Cn1c(=O)[nH]c(=O)c2c1nc(SCCCO)n2CCCc1ccccc1	-5	-14	-1%	?	29%
Cc1cc([N+](=O)[O-])ccc1NC(=S)NC(=O)C(c1ccccc1)c1ccccc1	-1	0	?	7.9µM*	10µM*
Cc1csc(NC(=O)CSc2nnc(-c3ccc(S(=O)(=O)N4CCCC4)cc3)o2)n1	1	-17	-19%	13µM*	-28%
Cc1cccc2nc(CSc3nnnn3-c3ccccc3)cn12	0	1	-1%	1%	3%
O=C(COC(=O)/C=C/c1cccc(C(F)(F)F)c1)NC1CCCCCC1	·	27	24%	·	·
CCCn1c(C)nc2c(NCc3ccccc3)nc(C)nc21	0	·	·	1%	10%
Cc1ccc2[nH]c(=O)c(CN(CCN3CCOCC3)C(=O)Nc3ccccc3F)cc2c1	1	-1	16µM*	32%	-12%
Cc1nc(SCC(=O)NCC2CCCO2)c2c3c(sc2n1)CCCC3 (stereo not drawn)	1	24	2%	3.5µM*	13µM*
COC(=O)c1cc(C)sc1NC(=O)CN1CCN(C(=O)C2CCCO2)CC1 (stereo not drawn)	·	-1	?	10µM*	?
CCCCn1c(N)c(N(CCOC)C(=O)C2CC(=O)N(Cc3ccco3)C2)c(=O)[nH]c1=O (stereo not drawn)	·	8	15%	·	·
N=c1n(CC(=O)c2cccc([N+](=O)[O-])c2)c2ccccc2n1Cc1ccccc1	1	-2	-12%	7.1µM*	?
Cc1c(C(=O)NCc2cccnc2)oc2ccc(S(=O)(=O)N3CCC4(CC3)OCCO4)cc12	0	-13	23µM*	5%	0%
CCOC(=O)Cc1csc(NC(=S)NC(=O)c2ccc([N+](=O)[O-])cc2)n1	1	-9	6%	10µM*	?
Cc1ccc(C)c(-c2cc(C(=O)Nc3nccs3)c3ccccc3n2)c1	·	-10	?	13µM*	?
COc1ccc(/C=C(/C(=O)Nc2ccccc2C(=O)N2CCCC2)c2ccccc2)cc1	0	0	23µM*	35%	-4%
Clc1ccccc1-c1nc(N/N=C/c2cccnc2)c2ccccc2n1	4	14	?	?	-5%
CCOC(=O)C(=CNc1cccnc1Oc1ccc(C)c2c1CCC2)C(=O)OCC	-1	-2	15µM*	-3%	0%
COC(=O)c1c(NC(=O)/C=C/C(=O)O)sc(C)c1-c1ccc(C)c(C)c1	20	-25	-6%	4.5µM*	-5%
O=C(N/N=C/c1ccccc1C(=O)O)c1ccncc1	1	16	1%	-14%	1%
CC(C)Cn1c(N)c(C(=O)COC(=O)Cc2cccs2)c(=O)n(C)c1=O	·	-22	-9%	?	?
CCCN(C(=O)CSCC(=O)Nc1ccc(OC)cc1)c1c(N)n(Cc2ccccc2)c(=O)[nH]c1=O	·	-1	9%	·	·
CC(=O)Nc1ccc(S(=O)(=O)Nc2ccc3c(c2)OCCO3)cc1Cl	7	1	?	?	13µM*
SMILES	FBPA coupling cs	TSHR antagonist	ELG1 DNA repair	RORgamma inh	Gal4-VP16 FLuc
COc1ccc(NC(=O)c2sc3nc(C)nc(N4CCOCC4)c3c2C)c(OC)c1	-2	0	8%	3%	-2%
O=C(c1ccccc1)C1CCN(C(=O)C2CCC(=O)N(Cc3ccccc3F)C2)CC1 (stereo not drawn)	-3	4	-2%	33%	10%
COC(=O)C1=C(CN2CCCc3ccccc32)NC(=O)NC1c1ccc(F)cc1 (stereo not drawn)	-3	1	?	1.4µM*	?
COc1cc(NC(=O)c2sc(C)nc2C)c(OC)cc1NC(=O)c1ccccc1	1	1	15µM*	3%	-12%
Cn1cc(-c2nc3cnc(Oc4cccc(Cl)c4)nc3n(CCC#N)c2=O)c2ccccc21	3	·	·	-20%	-5%
CC(=O)OCCCNc1cc(Sc2ccc(Cl)cc2)c2nonc2c1[N+](=O)[O-]	-49*	30	-18%	8%	-14%
Cc1cccc(Cc2cnc(N3C(=N)SC(c4ccccc4)C3=O)s2)c1 (stereo not drawn)	3	-41	2%	?	1.3µM*
Cc1[nH]c2ccccc2c1C(C#N)(C#N)C1C(=O)c2ccccc2C1=O	-36*	-27	?	?	1%
c1nc(N2CCOCC2)c2c3c(sc2n1)CCCC3	2	-11	?	-20%[0.365 µM]	·
COc1ccc(C(=O)O)cc1S(=O)(=O)NCc1ccccn1	0	-3	11%	-1%	-4%
CC(C)C(=O)N1CCN(c2ccccc2NC(=O)COc2ccc(C3CCCCC3)cc2)CC1	·	17	21µM*	10%	-5%
N/C(=N\OC(=O)c1ccc([N+](=O)[O-])cc1Cl)c1ccccn1	-1	-5	?	10µM*	11µM*
CC(C)[C@H](N)C(=O)N[C@@H](CCC(N)=O)C(=O)NCC(=O)N[C@@H](CCC(=O)O)C(=O)N[C@@H](CCC(=O)O)C(=O)N[C@@H](CO)C(=O)N[C@@H](CC(N)=O)C(=O)N[C@@H](CC(=O)O)C(=O)N[C@@H](CCCCN)C(=O)O	0	·	·	0%	-4%
CCOc1ccc(CN2CCC(n3nccc3NC(=O)CCCc3ccccc3)CC2)cc1	·	1	?	13%	-1%
COCCNC(=O)c1ccc(C2SCC(=O)N2CCc2ccccc2)cc1 (stereo not drawn)	-1	-2	18%	42%	27%
Cc1ccc(S(=O)(=O)NCC(=O)NCC2CCCCC2)cc1C	-1	-9	-6%	-11%	14%
CC(/C=C/c1ccccc1)=N/NC(=O)c1cccc(Br)c1	0	15	-6%	2.2µM*	3.5µM*
Cc1ccc2sc(NC(=O)c3ccc(N4C(=O)CCC4=O)cc3)nc2c1C	1	-13	-1%	-12%	-29%
O=C(CCc1ccc(Oc2cc([N+](=O)[O-])cc([N+](=O)[O-])c2)cc1)N1CCCCC1	-2	0	13µM*	?	13µM*
COc1cc(NS(=O)(=O)c2ccc(NC(=S)NC(=O)c3ccc(F)c(F)c3)cc2)nc(OC)n1	·	-7	14%	14%	-4%
Cc1nnc(SCc2cnc(-c3ccc(C(C)C)cc3)s2)n1C	0	13	?	10µM*	11µM*
COc1ccc(C2=NS(=O)(=O)N(C)C(C(=O)NCc3ccc4c(c3)OCO4)=C2)cc1OC	1	2	-25%	-23%	6%
O=C(Nc1nnc(-c2ccccc2)o1)c1cccc(N2C(=O)CCC2=O)c1	-1	-6	16%	2.5µM*	4.5µM*
O=C(NNC(=S)Nc1ccccc1)c1cc(-c2cccnc2)nc2ccccc12	8	-17	7%	-35%	-12%
O=C(N/N=C/c1cccc(Oc2ccccc2)c1)c1ccncc1	-8	8	2%	?	?
Fc1ccc(NC(=S)NCCc2ccccc2)c(F)c1F	2	-35	27%	-5%	-6%
O=C(CSc1cccc[n+]1[O-])Nc1ccccc1C(F)(F)F	·	-9	7%	·	·
